Jurkat NFkB inh – inhibitors of induced NF-kB luciferase reporter, primary screen, TCR NF-kB activation inhibitor project, cell-based, luminescence, uHTS. Jurkat, PMA/ionomycin-induced NF-kB luciferase reporter. AID 435003, 2010. inhibition, % at 4 µM. actives 0.53% (n = 330,000); in the data active = inhibition above about 50%
Shn3 inh set2 – reduction of Shn3 3'UTR firefly luciferase signal, primary screen, Schnurri-3 inhibitor project, cell-based, Clone20 osteoblasts, set 2. AID 588674, 2011. Clone20 osteoblast Shn3 3'UTR firefly luciferase, 24 h. actives 0.52% (n = 360,000). inhibition, % at 12.5 µM;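 active = mean inhibition of at least 75% with every replicate also reaching 75%; inconclusive = mean inhibition at least 75% but some replicate below; inactive = mean inhibition below 75%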
Calb FLC – C. albicans growth inhibition with fluconazole, primary screen, CaCi-2 strain, Alamar Blue fluorescence; C. albicans CaCi-2 (fluconazole-resistant clinical isolate) + fluconazole, 48 h; growth inhibition, % (test concentration not listed); actives 0.57% (n = 300,000); AID 1979, 2009;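 active = growth inhibition above about 58% in most replicates, limit read from the data, passing the limit was not always enough; inconclusive = exactly half the replicates above a set limit; inactive = most replicates below a set limit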;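 also: all wells also contain fluconazole at 8 µg/ml as a sub-toxic cotreatment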
697 NFkB inh – inhibitors of PMA/ionomycin-induced NF-kB reporter, 697 cells, primary screen, B-cell NF-kB inhibitor project, cell-based, luminescence, uHTS | inhibition, % at 4 µM | actives 0.33% (n = 330,000) | 697 B-cell NF-kB luciferase reporter, 16 h | AID 435022, 2010; in the data active = inhibition above about 35%
Beta cell apopt – inhibitors of cytokine-induced beta cell apoptosis, primary screen, luminescence | INS-1E cytokine-induced death, ATP luminescence, 48 h; percent of positive-control rescue, neutral wells zero | protection from apoptosis, % (test concentration not listed) | actives 0.8% (n = 300,000);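 active = Every replicate reaches about 75%, or at least half do and their mean reaches it too, limit read from the data; inconclusive = At least half of replicates reach the limit but their mean does not; inactive = Under half of replicates reach the limit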;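 also: higher means more ATP so stronger rescue from cytokine killing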
697 NFkB conf – PMA/ionomycin-induced NF-kB reporter inhibitors, 697 retest, confirmation, B-cell NF-kB inhibitor project, cell-based, luminescence, single concentration; shares compounds with 697 NFkB inh; 697 B-cell NF-kB luciferase, 16 h; inhibition, % at 4 µM; actives 35% (n = 2,000); in the data active = inhibition mostly above about 28%, no sharp cut-off; inactive = mostly below about 22%
Hits are given with their value; - = inactive; ? = inconclusive; . = not tested or not shown. Most compounds without a hit are left out; they make up all but 2% or so of the library.

SMILES	Jurkat NFkB inh	Shn3 inh set2	Calb FLC	697 NFkB inh	Beta cell apopt	697 NFkB conf
CC(O)[C@H]1CN=C(N)N1CCc1cc(C(F)(F)F)cc(C(F)(F)F)c1 (stereo partly specified)	-	-	-	-	-	.
CCCCn1c(Cn2nc(C(=O)O)c3ccccc3c2=O)nc2cc(S(N)(=O)=O)ccc21	-	-	-	-	-	.
O=C(N/N=C/c1ccccc1)c1ccc(CN2C(=O)c3cccc4cccc2c34)cc1	-	-	-	-	-	.
O=[N+]([O-])c1ccc(N2CCCC2)c([N+](=O)[O-])c1	.	-	.	.	.	.
CCN1C(N(C)C)=NC[C@@H]1Cc1ccccc1	-	-	.	-	-	.
C[C@H]1CN([C@@H](C)CO)C(=O)CCCn2cc(nn2)CO[C@@H]1CN(C)S(=O)(=O)c1ccc(Oc2ccccc2)cc1	.	-	.	.	.	.
COC(=O)c1ccc2nc(-c3ccc(OC)c(OC)c3)c(Cc3ccc(OC)cc3C)n2c1	.	-	.	.	.	.
COC(=O)c1ccccc1-c1c2ccc(=N)cc-2oc2cc(N)ccc12	-	-	.	-	99	-
O=S(=O)(c1ccc2c(c1)C(=NO)c1cc(S(=O)(=O)N3CCCCC3)ccc1-2)N1CCCCC1	-	98	-	104	106	-
CCc1ccc(/C=C2\SC(=S)N(CCC(=O)Nc3cc(C)on3)C2=O)cc1	-	-	-	59	-	44
COc1ccc(-c2cc3cc(F)ccc3cn2)cc1	-	-	.	-	-	-
CCOc1ccccc1N1CCN(Cc2cccc(OC)c2O)CC1	-	-	-	-	-	.
CC(=O)Nc1ccc(NC(=O)C2CC(=O)Nc3nc4ccccc4n32)cc1 (stereo unspecified)	-	-	-	-	-	.
O=C(CN1CCCCCC1)Nc1cc(C(F)(F)F)ccc1Cl	-	-	-	-	-	.
Cc1ccc(C)c(Nc2nn3c(=O)c4ccc(C(=O)NCc5cccnc5)cc4nc3s2)c1	-	-	-	43	-	-
Cc1nc2c(C(=O)NCCC(C)C)c[nH]n2c(=O)c1Cl	-	-	-	-	-	.
CC1(c2nnc(-c3cccc(Cl)c3)o2)CC(c2cccc(Cl)c2)=NO1 (stereo unspecified)	-	-	-	37	-	37
N/C(=N\OC(=O)COc1ccc(Br)cc1Cl)c1ccccn1	-	-	-	-	-	-
CC(CN1CCCCC1)NC(=O)c1cccs1 (stereo unspecified)	-	-	-	-	.	.
CCCCc1cc(=O)oc2c(C)c(OCC(=O)NCC3CCC(C(=O)O)CC3)ccc12 (stereo unspecified)	-	-	-	-	-	.
CCOC(=O)c1ccc2nc(NC(=O)c3ccco3)sc2c1	-	-	-	-	-	-
O=C(NCc1cccnc1)C1C2C=CC(C2)C1C(=O)Nc1cccc(C(F)(F)F)c1 (stereo unspecified)	.	-	.	.	.	.
CCc1ccc(NC(=O)[C@H](Cc2c[nH]c3ccccc23)NC(=O)[C@@H]2Cc3ccccc3CN2)cc1	-	-	-	-	.	-
CCc1ccc(N2CC(C(=O)Nc3ccccc3N3CCCC3)CC2=O)cc1 (stereo unspecified)	.	-	.	.	.	.
CCOC(=O)c1c(-c2ccccc2)oc2ccc(OC(C)C(=O)O)cc12 (stereo unspecified)	-	-	-	-	-	.
SMILES	Jurkat NFkB inh	Shn3 inh set2	Calb FLC	697 NFkB inh	Beta cell apopt	697 NFkB conf
CC1Cc2ccccc2N1C(=O)CN1CCC(n2nnc3cc(C(F)(F)F)ccc32)CC1 (stereo unspecified)	-	-	-	-	-	.
CCNC(=O)C1(C)CCN1Cc1cc(-c2ccccc2)n(C)n1 (stereo unspecified)	.	-	.	.	.	.
CCn1ncc(C2=NOC(C(=O)Nc3ccc(C)cc3)C2)c1C (stereo unspecified)	-	-	-	-	-	.
O=C(Nc1nc2c(F)cc(F)cc2s1)c1ccccn1	-	88	-	-	93	-
Cn1c(Cc2ccc(Cl)cc2)nnc1SCC(=O)NC1CC1	-	-	-	-	-	.
CCc1nc(N=Nc2c(O)[nH]c3ccccc23)c2c3c(sc2n1)CCC3	-	-	-	37	-	-
CCC(=O)Nc1cc2nn(-c3ccc(OC)cc3)nc2cc1C	-	-	-	-	.	-
Cc1ccc(C(=O)Nc2nnc(-c3ccco3)o2)cc1C	-	-	-	-	-	.
CC1(C)C=Cc2c(ccc3c2OC[C@H](c2ccc(O)cc2O)C3)O1	-	-	.	-	-	.
Oc1ccc(Nc2ncnc3c2oc2ccccc23)cc1	-	-	-	-	-	.
COc1ccccc1/C=C1\SC(=S)N(CCC(=O)Nc2cccc(O)c2)C1=O	-	-	-	35	.	31
CCCCNC(=O)[C@@H]1CC=C[C@@H]2CCN(Cc3ccc(Cl)c(Cl)c3)C(=O)[C@@H]21	-	-	-	-	-	.
CNC(=S)N/N=C/c1cn(CCOc2cccc(OC)c2)c2ccccc12	-	-	-	40	-	-
C(=N\Nc1nc(Nc2ccccc2)nc(Nc2ccccc2)n1)/c1cccnc1	-	-	-	35	-	30
CC1CCN(CCCNC(=O)COc2cc(=O)n(C)c3ccccc23)CC1	-	-	-	36	-	23
CC(=O)Nc1ccc(/C(C)=N/NC(=O)c2ccccc2Cl)cc1	-	-	-	-	-	.
CCN(CC)CCOC(=O)/C=C/c1ccccc1	-	-	-	-	-	.
CCCc1nc2nc(C)c(NS(=O)(=O)c3ccc([N+](=O)[O-])cc3)c(=O)n2[nH]1	-	-	-	-	-	.
O=C(O)C1C2C=CC(C2)C1C(=O)Nc1ccc2c(c1)OCCO2 (stereo unspecified)	-	-	-	-	-	.
Cc1ccc(C(=O)O/N=C(\N)c2ccccn2)cc1	-	-	-	-	-	.
Cn1c(=N)n(CC(=O)c2ccc(Cl)c(Cl)c2)c2ccccc21	-	-	-	-	-	-
CC(C)CN(C(=O)CCC(=O)OCc1ccc(Cl)cc1Cl)c1c(N)n(CC(C)C)c(=O)[nH]c1=O	-	-	-	-	-	.
CC(C)(C)c1ccc(-c2noc(CCC(=O)NCc3ccco3)n2)cc1	-	-	-	96	-	94
Cc1ccoc1C(=O)Nc1ccc(CC(=O)O)cc1	-	-	-	66	-	60
O=[N+]([O-])c1ccc(NN=Cc2ccc(O)cc2O)nc1	.	-	.	.	.	.
NS(=O)(=O)c1cccc(NC(=O)c2ccno2)c1	-	-	-	-	-	.
Cc1ccc(-n2ncc3c(SCc4ccccn4)ncnc32)c(C)c1	-	-	-	-	-	-
O=C(NCc1ccccc1Cl)c1ccc2sc([C@H]3C[C@H](O)[C@@H](CO)O3)nc2c1	.	-	.	.	.	.
CCCc1c(NC(=O)Nc2ccc(Cl)cc2Cl)cnn1-c1ccccc1	-	-	-	-	.	-

Screens deposited in PubChem by several laboratories.
